The sample as a whole holds a higher share of hits than the screen did.
12-LOX inh – Primary qHTS assay for inhibitors of human arachidonate 12S-lipoxygenase (ALOX12): Round 2. 580,000 compounds, 1.1% hits. Potency, µM (highest dose often 108 µM), inactives show at the top dose activity change, negative = inhibition, most hits filed as inhibitors. AID 1671190, 2021. purified 12hLO, xylenol orange hydroperoxide absorbance. Polyunsaturated fatty acid lipoxygenase ALOX12 (Homo sapiens), P18054; note: potency is the fitted concentration of half-maximal effect
Target sequence (P18054 whole entry, looked up): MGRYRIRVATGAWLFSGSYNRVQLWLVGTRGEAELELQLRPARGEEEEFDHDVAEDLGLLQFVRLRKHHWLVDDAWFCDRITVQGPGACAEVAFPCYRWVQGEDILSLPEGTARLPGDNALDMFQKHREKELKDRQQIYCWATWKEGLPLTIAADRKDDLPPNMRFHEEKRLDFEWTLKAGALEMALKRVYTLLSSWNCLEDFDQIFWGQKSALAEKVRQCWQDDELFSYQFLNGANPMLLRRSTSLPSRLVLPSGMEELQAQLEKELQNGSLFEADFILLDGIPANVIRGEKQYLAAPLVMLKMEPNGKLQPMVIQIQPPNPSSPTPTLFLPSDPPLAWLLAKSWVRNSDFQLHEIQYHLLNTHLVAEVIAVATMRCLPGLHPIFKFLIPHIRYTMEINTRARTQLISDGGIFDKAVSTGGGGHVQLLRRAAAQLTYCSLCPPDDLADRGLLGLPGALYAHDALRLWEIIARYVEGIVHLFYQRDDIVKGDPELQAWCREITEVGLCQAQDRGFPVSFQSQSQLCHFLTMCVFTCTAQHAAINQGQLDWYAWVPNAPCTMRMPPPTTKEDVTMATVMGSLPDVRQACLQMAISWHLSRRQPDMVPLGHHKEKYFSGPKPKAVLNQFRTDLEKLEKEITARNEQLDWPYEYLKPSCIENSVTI
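Purified human 12hLO (150 nM final) in 25 mM Hepes, 0.01% Triton X-100, pH 7.0 was preincubated 15 min at room temperature with compound. Then 40 uM arachidonic acid was added, 30 min. Hydroperoxide was read by Fe-XO absorbance ratio 573/405 nm.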
HT1080-NT tox – qHTS for induction of synthetic lethality in tumor cells producing 2HG: qHTS for the HT-1080-NT fibrosarcoma cell line; HT-1080-NT fibrosarcoma viability, CellTiter-Glo ATP luminescence, 48 h; Potency, µM (top dose mostly 46.1 µM), for the others: at the highest dose activity, negative = less viability, hits mostly cytotoxic; 360,000 compounds, 1.6% hits;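 note: NT is the 2HG producing partner of a matched IDH1 knockdown line; potency is the fitted concentration of half-maximal effect; 0% = DMSO-treated cells and -100% = media-only wells without cells; nearly all actives have a fitted effect of over 55% in size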
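Viability by CellTiter-Glo luminescence after 48 h compound exposure at 37C of HT-1080-NT cells (750/well, RPMI, 5% FBS). % activity scaled between DMSO wells and medium-only wells, then curve-fitted and categorized by curve class.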
IL-1B inflam inh – qHTS for Inhibitors of Inflammasome Signaling: IL-1-beta AlphaLISA Primary Screen; activity change, % at 57.5 µM; 360,000 compounds, 4.7% hits; AID 743279, 2014; THP-1 LPS/ATP IL-1B secretion, AlphaLISA, 16 h; stronger effect = lower value; in the data active = activity change below about -50%; inconclusive = mostly about -30% to -49%
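THP-1 cells pretreated 1 hr with compounds (up to 57.5 uM final), then stimulated with LPS (250 ng/mL final) plus ATP (1.25 mM final); secreted IL-1B measured by AlphaLISA after 16 hr, decreased signal indicating inhibition.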
TDP1 cell noCPT – qHTS for Inhibitors of human tyrosyl-DNA phosphodiesterase 1 (TDP1): qHTS in cells in absence of CPT; 420,000 compounds, 15% hits; DT40 Tdp1-/- hTDP1 cells, no CPT, ATP luminescence, 48 h; AID 686978, 2013; Potency, µM (top dose mostly 46.2 µM), for inactives: at the highest dose activity change, negative = growth inhibition, usual class: inhibitors; note: potency is the fitted concentration of half-maximal effect; nearly all actives have a fitted effect of over 55% in size
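Compound effects on proliferation are scored in DT40 Tdp1-/-;hTDP1 cells in the absence of CPT. ATP levels (CellTiter-Glo luminescence) are recorded after a ≥48 hr, 37 °C incubation.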
HT1080 IDH1KD tx – qHTS for induction of synthetic lethality in tumor cells producing 2HG: qHTS for the HT-1080-IDH1KD cell line; HT-1080 IDH1 knockdown viability, ATP luminescence, 48 h; Potency, µM (titrated, usually from 46.1 µM), for the others: at the top dose activity, negative = toxicity, usual class: cytotoxic; AID 686971, 2013; 360,000 compounds, 2% hits;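 note: potency is the fitted concentration of half-maximal effect; 0% = DMSO wells and -100% = cell-free medium wells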
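Cytotoxicity counter-line: IDH1KD HT-1080, 48 h, CellTiter-Glo. Curves classed by r2, magnitude and activity.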
TDP1 cell CPT – qHTS for Inhibitors of human tyrosyl-DNA phosphodiesterase 1 (TDP1): qHTS in cells in presence of CPT | chicken DT40 Tdp1-/-;hTDP1 cells + 20 nM CPT, ATP luminescence, 48 h | Potency, µM (doses to about 46.2 µM), inactives show at the top dose activity change, negative = growth inhibition, hits mostly inhibitors | 420,000 compounds, 12% hits | AID 686979, 2013; note: potency is the fitted concentration of half-maximal effect; nearly all actives have a fitted effect of over 55% in size
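Cell growth measured by CellTiter-Glo luminescence after a minimum 48 h, 37 C compound exposure with 20 nM CPT in Tdp1-knockout DT40 cells stably expressing hTDP1, seeded 400/well; qHTS titration format.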
Active calls of the source: *; i = inactive; ? = inconclusive; . = no result shown; [ ] = dose if it differs, or a comment. Unless noted, calls come from the whole dose curve; as a rule, active = well fitted curve in the direction sought with a large enough effect; inconclusive = small, poorly fitted or top-dose-only effect, or another doubt; inactive = no such curve, though single readings can be large; an effect the other way counts as inactive or inconclusive. Unless noted, % is set by controls: 0 for no effect and ±100 for the full control effect.

SMILES	12-LOX inh	HT1080-NT tox	IL-1B inflam inh	TDP1 cell noCPT	HT1080 IDH1KD tx	TDP1 cell CPT
CCCOc1ccc(C(=O)Nc2ccc(S(=O)(=O)N3C[C@@H]4C[C@@H](C3)c3cccc(=O)n3C4)cc2)cc1	-28.4%	8.2µM*	32.3	13µM*	?	?
CC(=O)c1c(C)[nH]c(C(=O)OCc2c(F)cccc2Cl)c1C	-6.1%	-8.1%	36.0	?	-1.4%	?
Cc1nc2ccc(Cl)cc2cc1C(=O)N1CCN(Cc2ccc(C(N)=O)cc2)CC1	-4.9%	.	.	.	.	.
O=C(CN1CCOCC1)Nc1cccc(C(=O)Nc2cccc(C(F)(F)F)c2)c1	3.8%	-7.8%	21.2	?	-2.5%	-29.3%
CCc1ccc(C(=O)N2CCc3[nH]nc(C(=O)NC4CCN(C)CC4)c3C2)cc1	11.1%	.	.	.	.	.
CCC(NC(=O)c1ccc2nc(-c3ccc(F)cc3)cn2c1)c1ncc(C)[nH]1 (configuration not stated)	35.4%	.	.	.	.	.
C[C@@H]1CNCCN1S(=O)(=O)c1cccc2cnccc12	?	.	.	29.9µM*	.	?
N#CCCN1CCN(c2cc(C(=O)O)c3cc(NC(=O)c4ccccc4)ccc3n2)CC1	6.31µM*	.	.	.	.	.
Cc1ccc(Cn2ncc3c(N4CCN(Cc5ccc(Cl)cc5)CC4)ncnc32)cc1	-31.5%	-2.3%	13.5	16.4µM*	-12.0%	18.4µM*
COc1ccccc1N(CC(=O)Nc1ccccc1C(F)(F)F)S(=O)(=O)c1ccc(C)cc1	-26.5%	.	.	?	.	?
CN=c1sc2ccccc2n1CC(O)COc1ccccc1 (configuration not stated)	22.1%	0.5%	0.0	18.4µM*	-8.6%	?
Cc1cccc(-c2cnc(C(O)c3ccc(Cl)cc3C)[nH]2)c1 (configuration not stated)	-21.9%	?	-7.6	18.4µM*	?	?
COCCNC(=O)/C(C#N)=C/C(C)=C/c1ccccc1	9.0%	?	-82.8*	-21.1%	-11.3%	-21.6%
O=C1N(c2ccccc2)c2ccccc2C12CCN(Cc1cccnc1)C2 (configuration not stated)	6.8%[6.33 µM]	.	.	.	.	.
CCN(CC)CC(=O)c1c(C)n(C)c2ccc(OC)cc12	7.94µM*	.	.	3.0%	.	4.5%
COc1ccc2c(c1)c1c(c(=O)n(Cc3ccccc3)c(=O)n1CC(=O)NCc1ccccc1)n2C	-16.3%	.	.	-11.4%	.	-12.7%
N#Cc1ncn(CC(=O)Nc2ccc(Br)cc2Cl)n1	-19.8%	.	.	.	.	.
Cc1ccc(C(=O)N2CCC3(CC2)CNC(=O)c2ccccc2O3)cc1	49.6%	.	.	.	.	.
O=C1CS(=O)(=O)C2(C(=O)N(Cc3ccccc3Cl)c3ccccc32)N1c1ccc(F)cc1 (configuration not stated)	-15.0%	.	.	16.4µM*	.	14.6µM*
CCOC(=O)c1nc2cc3n(c(C)c-2c1C)C(C)C(CC)=C3C (configuration not stated)	-3.1%	-0.1%	-73.5*	18.4µM*	-3.4%	20.6µM*
O=C(C1=C[C@@H](c2csc3ccccc23)C[C@@H](OCCCCO)O1)N1CCN(Cc2ccc3c(c2)OCO3)CC1	-28.6%	-26.8%	?	?	-25.8%	?
CC(C#N)(NC(=O)CSc1nnc(-c2cccs2)n1C1CC1)C1CC1 (configuration not stated)	1.5%	.	.	.	.	.
COc1cc2nc(Cl)nc(NC(C)C)c2cc1OC	.	-18.2%	.	15.8µM*	-10.3%	14.1µM*
CC(CNC(=O)c1ccc(Cn2c(=O)c3cccn3c3cccnc32)cc1)c1ccccc1 (configuration not stated)	-20.4%	.	.	?	.	-28.8%
COc1ccc(CCNc2nc3ccccc3c3nc(-c4cccc(C)c4)nn23)cc1OC	-1.2%	.	.	7.31µM*	.	?
SMILES	12-LOX inh	HT1080-NT tox	IL-1B inflam inh	TDP1 cell noCPT	HT1080 IDH1KD tx	TDP1 cell CPT
Cn1c(=O)c2c(ncn2Cc2csc(C(C)(C)C)n2)n(C)c1=O	10.5%	.	.	.	.	.
CCOC(=O)N1CCN(Cc2nc3cc(NC(=O)c4ccc(Cl)cc4)ccc3n2C(C)C)CC1	43.4%	.	.	.	.	.
CC(=O)c1cccc(NC(=O)c2cc3nc(-c4ccc(Br)cc4)cc(C(F)(F)F)n3n2)c1	-25.9%	.	.	6.51µM*	.	6.51µM*
CCCCn1c(SCC(=O)N2CCOc3ccc(C)cc32)nc2ccsc2c1=O	-6.7%	.	.	.	.	.
C=CCN1C(=O)c2n[nH]c(C)c2C1c1ccc(C)cc1 (configuration not stated)	3.1%	.	.	.	.	.
CCC(=O)Nc1nnc(SCC(=O)Nc2ccc3c(c2)OCCO3)s1	207.4%	-16.4%	i	?	?	14.6µM*
CCOC(=O)/C=C/C(=O)OCC(=O)Nc1cccc(Cl)c1Cl	-6.7%	-3.9%	-11.7	?	-11.1%	-18.4%
COc1cccc(/C=C/C(=O)Nc2ccc3c(c2)OCCO3)c1OC	-14.7%	-11.9%	-77.7*	?	-12.9%	18.4µM*
Cc1ccc(/C(COc2ccc3c(C)c(Cc4ccccc4)c(=O)oc3c2)=N/O)cc1	7.0%	.	.	.	.	.
CCOC(=O)N1CCN(S(=O)(=O)c2ccc(C(=O)NNc3nc4ccc(Cl)cc4s3)cc2)CC1	.	?	110.4	20.6µM*	?	20.6µM*
Cc1sc2ncnc(Sc3nnnn3-c3ccc(Cl)cc3)c2c1C	5.3%	?	-69.5*	?	?	?
CN(C)CCCOc1ccc(-c2cc3nc(NCc4cccnc4)n(C)c(=O)c3s2)cn1	3.3%	?	-14.6	18.4µM*	-17.1%	?

Source: PubChem
